The supplement of paper PMC7411054
Structures can show the parent of a compound that is named as a salt.

How the values were obtained:
Test in all cases: phenotypically active (imaging signature differs from DMSO and reproducible) at any of 0.3-9 uM (binary (1 = active, 0 = inactive)); higher = active
Details in all cases: treatment time: 24 h
[1] = test system: A549-ACTB-RAB5A
How it was run: (§1)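 The reporter lines, fifteen in total and built by gene editing in A549, HepG2 and WPMY1 cells, used BFP for segmentation alongside GFP and RFP/FusionRed markers. Each was treated at 0.3, 1, 3 or 9 µM for 24 h in four wells and then imaged live, with live-cell features normalised to solvent control wells. Deviation meant ≥3 of 4 wells beyond the 95th percentile of control Euclidean distances; reproducibility meant a median replicate Pearson correlation above the 95th percentile of non-replicates. Only conditions meeting both were scored as phenotypically active.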

[2] = test system: A549-CANX-COX4
How it was run: as §1

[3] = test system: A549-GM130-SQSTM1
How it was run: as §1

[4] = test system: A549-TP53BP1-CLTA
How it was run: as §1

[5] = test system: A549-TUBA1B-RELA
How it was run: as §1

[6] = test system: HepG2-ACTB-RAB5A
How it was run: as §1

[7] = test system: HepG2-CANX-COX4
How it was run: as §1

[8] = test system: HepG2-GM130-SQSTM1
How it was run: as §1

[9] = test system: HepG2-TP53BP1-CLTA
How it was run: as §1

[10] = test system: HepG2-TUBA1B-RELA
How it was run: as §1

[11] = test system: WPMY1-ACTB-RAB5A
How it was run: as §1

[12] = test system: WPMY1-CANX-COX4
How it was run: as §1

[13] = test system: WPMY1-GM130-SQSTM1
How it was run: as §1

[14] = test system: WPMY1-TP53BP1-CLTA
How it was run: as §1

[15] = test system: WPMY1-TUBA1B-RELA
How it was run: as §1

Measured: phenotypically active

CC(C)c1ccc(CC(=O)N2CCC[C@@H](c3cccc(OC(C)(C)C(=O)O)c3)C2)cc1
inactive: [1] 0 | [2] 0 | [3] 0 | [4] 0 | [5] 0 | [6] 0 | [7] 0 | [8] 0 | [9] 0 | [10] 0 | [11] 0 | [12] 0 | [13] 0 | [14] 0 | [15] 0

CCN1C(C)(C)CC(Oc2ccc(C(=O)Nc3ccc(NC(=O)Nc4cc(C(C)(C)C)on4)cc3)nc2)CC1(C)C
inactive: [1] 0 | [2] 0 | [3] 0 | [4] 0 | [5] 0 | [6] 0 | [7] 0 | [8] 0 | [9] 0 | [10] 0 | [11] 0 | [12] 0 | [13] 0 | [14] 0 | [15] 0

Cc1ccc(OCCSc2ncccn2)c(Br)c1 [ZLN 024 hydrochloride]
inactive: [1] 0 | [2] 0 | [3] 0 | [4] 0 | [5] 0 | [6] 0 | [7] 0 | [8] 0 | [9] 0 | [10] 0 | [11] 0 | [12] 0 | [13] 0 | [14] 0 | [15] 0

CC[N+](C)(CC)CCOC(=O)C1c2ccccc2Oc2ccccc21 [methantheline]
inactive: [1] 0 | [2] 0 | [3] 0 | [4] 0 | [5] 0 | [6] 0 | [7] 0 | [8] 0 | [9] 0 | [10] 0 | [11] 0 | [12] 0 | [13] 0 | [14] 0 | [15] 0

CCc1cc2c(=O)c(-c3nc4ccccc4s3)coc2c(CN2CCCCC2)c1O
inactive: [1] 0 | [2] 0 | [3] 0 | [4] 0 | [5] 0 | [6] 0 | [7] 0 | [8] 0 | [9] 0 | [10] 0 | [11] 0 | [12] 0 | [13] 0 | [14] 0 | [15] 0

CC(C)(C)NS(=O)(=O)c1cncc(-c2cc(F)c3nc(N)nn3c2)c1
inactive: [1] 0 | [2] 0 | [3] 0 | [4] 0 | [5] 0 | [6] 0 | [7] 0 | [8] 0 | [9] 0 | [10] 0 | [11] 0 | [12] 0 | [13] 0 | [14] 0 | [15] 0

Cc1ccc2ccc(C(Nc3ccccc3)c3ccccc3)c(O)c2n1 (stereo not given)
inactive: [1] 0 | [2] 0 | [3] 0 | [4] 0 | [5] 0 | [6] 0 | [7] 0 | [8] 0 | [9] 0 | [10] 0 | [11] 0 | [12] 0 | [13] 0 | [14] 0 | [15] 0

NC(=O)c1cn(Cc2c(F)cccc2F)nn1 [rufinamide]
inactive: [1] 0 | [2] 0 | [3] 0 | [4] 0 | [5] 0 | [6] 0 | [7] 0 | [8] 0 | [9] 0 | [10] 0 | [11] 0 | [12] 0 | [13] 0 | [14] 0 | [15] 0

Cc1[nH]c2ccccc2c1CCNC(=O)c1ccccc1F
inactive: [1] 0 | [2] 0 | [3] 0 | [4] 0 | [5] 0 | [6] 0 | [7] 0 | [8] 0 | [9] 0 | [10] 0 | [11] 0 | [12] 0 | [13] 0 | [14] 0 | [15] 0

CCC(NC(C)C)C(O)c1ccc(O)c(O)c1 (stereo not given) [isoetharine]
inactive: [1] 0 | [2] 0 | [3] 0 | [4] 0 | [5] 0 | [6] 0 | [7] 0 | [8] 0 | [9] 0 | [10] 0 | [11] 0 | [12] 0 | [13] 0 | [14] 0 | [15] 0

CN1C(=O)CC(C)(c2ccccc2)C1=O (stereo not given) [methsuximide]
inactive: [1] 0 | [2] 0 | [3] 0 | [4] 0 | [5] 0 | [6] 0 | [7] 0 | [8] 0 | [9] 0 | [10] 0 | [11] 0 | [12] 0 | [13] 0 | [14] 0 | [15] 0

CC(=O)N1CCN(C)CC1 [1-Acetyl-4-methylpiperazine hydrochloride]
inactive: [1] 0 | [2] 0 | [3] 0 | [4] 0 | [5] 0 | [6] 0 | [7] 0 | [8] 0 | [9] 0 | [10] 0 | [11] 0 | [12] 0 | [13] 0 | [14] 0 | [15] 0
